An excerpt weighted towards active compounds, which were near 5.8% of everything screened.
KB-3-1 tox – kills parental KB-3-1 adenocarcinoma cells; KB-3-1 viability, CellTiter-Glo ATP luminescence, 72 h; Potency, µM (top dose mostly 46.1 µM), usual class: cytotoxic; actives 1.4% (n = 400,000); AID 1347075; also: % is scaled to controls: 0 for no effect and ±100 for the full control effect; nearly all actives have a fitted effect of over 60% in size
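Screening of KB-3-1 cells (DMEM, 10% FBS, phenol-red free) ran from lowest to highest compound concentration; after 72 h at 37 °C viability was read luminescently and curves fitted.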
PINK1 expr mod – modulators of PINK1 expression | PINK1 immunofluorescence, high-content cytometry, 24 h | Potency, µM (highest dose often 76.6 µM), inactives show top-dose activation (PINK1 increase), actives largely listed as activators | actives 0.2% (n = 410,000) | AID 624263; active = well fitted activation curve with a large enough effect; inconclusive = small, poorly fitted or top-dose-only effect; cell line not stated here; also: % of control where 0% means no effect; nearly all actives have a fitted effect of over 65% in size
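Cells are seeded, rested 12 hours, then given compound at five concentrations or DMSO for 24 hours. After fixation, blocking and antibody staining, PINK1 amount and mitochondrial localization are scored; CCCP serves as control.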
SW480 rereplic – inducers of DNA re-replication in SW480 colon cancer cells; SW480 DNA re-replication, Hoechst DNA content imaging, 48 h; Potency, µM (highest dose often 46.1 µM), for the others: at the highest dose re-replication activation, usual class: activators; actives 1.8% (n = 340,000); also: % of control where 0% means no effect; nearly all actives have a fitted effect of over 55% in size
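250 cells/well; 23 nL cpd via pin tool; 48 hr, 37 C, 5% CO2; Hoechst 40 min; imager read of total nuclear intensity, ex 405/em 500-530 nm.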
KB-V1 MDR tox – KB-V1 MDR subline cytotoxicity; actives 3.4% (n = 400,000); Potency, µM (doses to about 46.1 µM), actives largely listed as cytotoxic; KB-V1 MDR cells viability, CellTiter-Glo, 72 h; AID 1347076; also: % is scaled to controls: 0 for no effect and ±100 for the full control effect; nearly all actives have a fitted effect of over 60% in size
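qHTS viability screen in drug-selected KB-V1 MDR cells: 72 h compound treatment at 37 degrees C, ATP luminescence end point.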
MCF10A rerep – inducers of DNA re-replication in MCF 10A breast cells; MCF 10A DNA re-replication, Hoechst nuclear intensity, 48 h; Potency, µM (top dose mostly 46.1 µM), inactives show at the highest dose activity, positive = re-replication, hits mostly activators; actives 2.9% (n = 350,000); also: % of control where 0% means no effect; nearly all actives have a fitted effect of over 50% in size
ALOX12 inh – ALOX12 (human) lipoxygenase inhibition | P18054 | purified 12hLO, xylenol orange hydroperoxide absorbance | Potency, µM (top dose mostly 108 µM), inactives show at the highest dose activity change, negative = inhibition, usual class: inhibitors | actives 1.1% (n = 580,000); also: % is scaled to controls: 0 for no effect and ±100 for the full control effect
Target sequence (P18054 whole entry, looked up): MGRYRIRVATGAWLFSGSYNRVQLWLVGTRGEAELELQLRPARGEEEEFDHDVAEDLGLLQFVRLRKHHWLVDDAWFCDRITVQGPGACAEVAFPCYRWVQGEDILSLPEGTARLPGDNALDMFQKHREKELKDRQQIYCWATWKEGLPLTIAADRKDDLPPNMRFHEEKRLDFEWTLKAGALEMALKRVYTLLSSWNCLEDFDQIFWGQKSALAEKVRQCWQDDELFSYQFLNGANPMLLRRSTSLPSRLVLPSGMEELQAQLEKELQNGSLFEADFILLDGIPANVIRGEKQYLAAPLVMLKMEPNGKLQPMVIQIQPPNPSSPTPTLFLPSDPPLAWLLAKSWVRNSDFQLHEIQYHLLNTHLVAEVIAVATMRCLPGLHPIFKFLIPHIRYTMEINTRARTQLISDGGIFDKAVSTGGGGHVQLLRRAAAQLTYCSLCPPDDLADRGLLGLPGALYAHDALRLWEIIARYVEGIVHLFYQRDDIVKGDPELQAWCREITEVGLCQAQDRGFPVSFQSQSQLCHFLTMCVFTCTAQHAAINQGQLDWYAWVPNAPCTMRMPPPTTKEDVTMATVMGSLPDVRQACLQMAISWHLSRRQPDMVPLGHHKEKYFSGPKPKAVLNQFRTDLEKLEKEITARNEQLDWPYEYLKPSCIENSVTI
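Purified human 12hLO (150 nM final) in 25 mM Hepes, 0.01% Triton X-100, pH 7.0 was preincubated 15 min at room temperature with compound. Then 40 uM arachidonic acid was added, 30 min. Hydroperoxide was read by Fe-XO absorbance ratio 573/405 nm.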
Active calls of the source: *; i = inactive; ? = inconclusive; . = no result given; ! = not confirmed by another sample; [ ] = dose if it differs, or a comment. Unless noted, calls follow the shape of the dose curve; as a rule, active = well fitted curve in the direction sought with a large enough effect; inconclusive = small, poorly fitted or top-dose-only effect, or another doubt; inactive = no such curve, though single readings can be large; an effect the other way counts as inactive or inconclusive. Potency is read from the fitted curve at half-maximal effect.

SMILES	KB-3-1 tox	PINK1 expr mod	SW480 rereplic	KB-V1 MDR tox	MCF10A rerep	ALOX12 inh
CC(C)Cc1nc2oc3c(NCC4CCCO4)ncnc3c2c2c1CCC2 (centres undefined)	?	5%[38.3 µM]	-4%	10µM*	?	-3%
O=C(CN1c2cccc3cccc(c23)S1(=O)=O)NCCc1ccccc1	i	3%	5%	21µM*	11%	11%
COCc1[nH]nc2c1C(c1ccnc3ccccc13)C(C#N)=C(N)O2 (centres undefined)	i	?	16µM*	i	?	-3%
CC(C)NC(=O)COc1ccc(Cl)cc1Cl	i	-5%[38.3 µM]	16µM*	?	?	20%
CCOC(=O)/C=C1\CN(Cc2cc(OC)c(OC)c(OC)c2)S(=O)(=O)c2ccccc21	?	2%	1%	10µM*!	?	-7%
Cc1c(-c2ccccc2)oc2c(C(=O)N(C)C3CCCCC3)cccc2c1=O	.	.	.	.	.	12%
Cc1ccc(S(=O)(=O)N(CC(=O)NCCC2=CCCCC2)Cc2ccccc2)cc1	?	-1%[38.3 µM]	?	18µM*	?	-22%
COc1ccc(CSCC(=O)Nc2ccccc2SC)cc1	?	0%	?	18µM*	?	0%
O=C(COc1ncnc2ccc(Br)cc12)Nc1cccc(F)c1	.	.	.	.	.	-35%
COc1cc(/C=C2/SC(=S)N(CCC(=O)Nc3ccc(C(=O)O)cc3)C2=O)cc(OC)c1OC	i	2%	?	i	5%	?
CCc1nnc(SCC(=O)Nc2cc(Cl)ccc2C)n1-n1cccc1	.	.	.	.	.	30%
Cc1ccc(C)c(S(=O)(=O)N2CCN(C(=O)CCNC(=O)c3ccc(Br)cc3)CC2)c1	i	0%	30%	?	?	-27%
COc1ccc(OC)c(/C=N/Nc2nncn2/N=C/c2cc(OC)ccc2OC)c1	21µM*	9%	?	?	23µM*	13%
Cc1sc(NC(=O)c2ccco2)nc1-c1ccc2c(c1)CC(C)N2C(=O)C1CC1 (centres undefined)	?	2%[38.3 µM]	6.3µM*	?	5µM*	-7%
CN(C)c1ccc(C=Nc2cccc(C(=O)c3ccccc3)c2)cc1	.	.	.	.	.	-13%
Cc1ccccc1-c1cc(C(=O)NC(C)C)c2ccccc2n1	.	.	.	.	.	-25%
CCNC(=S)NS(=O)(=O)c1ccc(C)cc1	i	2%	-3%	i	1%	?
CCCCCCn1c(=O)n2n(c1=O)C[C@]1(OC(=O)Nc3cccs3)CN(S(=O)(=O)c3ccc(C)cc3)C[C@]1(O)C2	?	?	.	i	.	35µM*
Cc1ccc(S(=O)(=O)N2c3ccccc3OCC2c2ccccc2)cc1 (centres undefined)	?	7%	?	?	16µM*	-13%
COc1ccc2[nH]c(C(=O)N3CCN4CCS(=O)(=O)N(C5CC5)C(=O)C4C3)cc2c1 (centres undefined)	.	.	.	.	.	22µM*
COc1ccc(C(=O)c2oc3ccccc3c2N)cc1	i	0%	18µM*	i	18µM*	?
O=C(COc1ccc(Cl)cc1Cl)NNC(=S)Nc1ccc(F)cc1	i	-3%[38.3 µM]	-1%	21µM*	15%	?
Cc1ccc(-c2cccc(COc3cnc4c(ccn4CC(=O)O)c3)c2)cc1	.	.	.	.	.	-7%[176 µM]
CCOC(=O)/C(C#N)=C/c1cn(CCOc2ccc(OC)cc2)c2ccccc12	i	0%	4%	i	16µM*	-15%
CCCNC(=O)NC(=O)CSc1cc(C)c2ccccc2n1	.	.	.	.	.	-28%

Screening results as filed in PubChem.
